PNC assembly inh: blocks assembly of the perinucleolar compartment; PC3M PTB-GFP, PNC prevalence imaging, 16 h; hits give low values; activity change (PNC), negative = inhibition, % at 10 µM; 140,000 tested, 3.1% active; AID 2417;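 active means readout at or below -70, meaning at least 70% loss of cells showing the perinucleolar compartment, a nuclear body marking cancer cells; inconclusive means readout between -30 and a set limit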
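PC3M cells stably expressing PTB-GFP, 750–1000 cells/well, treated 16 h at 37 °C with compound (23 nl of library stock), in duplicate. After paraformaldehyde fixation and Hoechst stain, imaged at 20x; PNC prevalence scored by image analysis.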
ALDH1A1 inh: inhibitors of human aldehyde dehydrogenase 1A1; P00352; Purified ALDH1A1, NADH fluorescence, propionaldehyde substrate; Potency, µM (titrated, usually from 75.3 µM), most hits filed as inhibitors; 220,000 tested, 7.3% active; AID 1030; active means well fitted inhibition curve with a large enough effect, not every such curve was filed as active; inconclusive means small, poorly fitted or top-dose-only effect, or another doubt; inactive means no such curve, though single readings can be large or run the other way
ALOX12 inhib: inhibitors of human 12-lipoxygenase (ALOX12); P18054; purified 12-hLO, xylenol orange hydroperoxide absorbance; Potency, µM (top dose mostly 57.1 µM), usual class: inhibitors; 150,000 tested, 0.12% active; AID 1452; further: nearly all actives have a fitted effect of over 55% in size
Target sequence (P18054 whole entry, looked up): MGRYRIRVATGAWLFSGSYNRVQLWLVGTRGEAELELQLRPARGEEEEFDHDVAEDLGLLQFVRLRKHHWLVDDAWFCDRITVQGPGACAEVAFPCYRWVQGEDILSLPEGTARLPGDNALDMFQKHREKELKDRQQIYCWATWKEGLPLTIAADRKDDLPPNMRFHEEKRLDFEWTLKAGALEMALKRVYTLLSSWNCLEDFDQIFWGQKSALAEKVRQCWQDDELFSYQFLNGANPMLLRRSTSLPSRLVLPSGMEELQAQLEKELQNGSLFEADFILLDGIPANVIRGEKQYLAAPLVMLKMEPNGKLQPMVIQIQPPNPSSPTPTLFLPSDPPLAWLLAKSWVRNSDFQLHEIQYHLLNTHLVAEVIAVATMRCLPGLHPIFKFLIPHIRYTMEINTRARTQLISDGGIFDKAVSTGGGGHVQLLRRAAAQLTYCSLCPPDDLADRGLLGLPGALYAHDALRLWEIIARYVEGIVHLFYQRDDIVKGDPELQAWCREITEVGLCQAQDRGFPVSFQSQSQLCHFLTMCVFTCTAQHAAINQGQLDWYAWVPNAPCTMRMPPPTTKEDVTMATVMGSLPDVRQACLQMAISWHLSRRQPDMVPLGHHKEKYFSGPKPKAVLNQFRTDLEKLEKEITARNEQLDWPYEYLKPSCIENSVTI
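Xylenol orange chromogenic assay: hydroperoxide from 12hLO oxidises Fe(II), giving red-shifted Fe(III)-XO absorbance. Conditions: 150 nM enzyme, 40 uM arachidonic acid, 25 mM Hepes pH 7.0, 0.01% Triton X-100, 30 min, room temperature.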
GLA spleen mod: inhibits or activates alpha-galactosidase in human spleen homogenate; human spleen homogenate, 4MU-alpha-Gal fluorescence, 40 min; Potency, µM (series often up to 80 µM), usual class: inhibitors; 240,000 tested, 0.008% active; AID 2107
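Fluorogenic readout (Ex 365/Em 440 nm) of 4-methylumbelliferone released from 1 mM 4-MU-alpha-galactoside by spleen homogenate, 40 min at 37C, pH 5.0. Data normalized to no-enzyme and enzyme controls; Hill-equation AC50 from compound titrations.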
GLA inh pH 4.5: blocks human alpha-galactosidase A at pH 4.5; P06280; purified enzyme, 4-MU-alpha-Gal fluorescence, pH 4.5; activity change, negative = inhibition, % at 105 µM; 230,000 tested, under 10 active
HPGD inh: blocks human HPGD enzyme activity | Potency, µM, usual class: inhibitors | 150,000 tested, 4.3% active | P15428 | purified HPGD, NADH fluorescence kinetic, PGE2 substrate | AID 894; active means well fitted inhibition curve with a large enough effect, not every such curve was filed as active; inconclusive means small, poorly fitted or top-dose-only effect, or another doubt; inactive means no such curve, though single readings can be large or run the other way
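NADH formation kinetics: reaction with 30 uM PGE2 and 1 mM NAD+ (final), 20 nM enzyme, Tris-HCl pH 8 with Tween 20, after 15 min compound preincubation at room temperature. Fluorescence change, last versus first of five reads.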
A number is an active result; n = inactive; u = inconclusive; x = no result shown; [ ] = another dose, or the depositor's remark. In the library only some 10% were active in any assay of this set; here they are far more common. Unless noted, the call rests on the fitted dose curve; in most records, active means well fitted curve in the direction sought with a large enough effect; inconclusive means small, poorly fitted or top-dose-only effect, or another doubt; inactive means no such curve, though single readings can be large; an effect the other way counts as inactive or inconclusive.

SMILES | PNC assembly inh | ALDH1A1 inh | ALOX12 inhib | GLA spleen mod | GLA inh pH 4.5 | HPGD inh
CCn1c(C)c(C(C)=O)c(N2CCN(c3ccc(OC)cc3)CC2)nc1=S | x | 25µM | x | n | n | x
COC(=O)COc1cc(Br)c(/C=C2/SC(=O)N(CC(=O)N3CCCC3)C2=O)cc1OC | n | 20µM | n | n | n | n
CC(=O)Oc1oc(-c2ccccc2)nc1/C=N/c1ccccn1 | n | u | n | n | n | 22µM
O=C(C1CCN(S(=O)(=O)c2cccnc2)CC1)N1CCCCC1 | n | n | n | n | n | 20µM
Cc1ccsc1/C=C1/NC(=O)N(Cc2ccc(F)cc2)C1=O | x | u | x | n | n | x
CCCc1nc2c(nnn2Cc2ccccc2Cl)c(=O)[nH]1 | x | n | x | n | n | x
CCN(CC)S(=O)(=O)c1ccc2c(c1)nc(CCC(=O)Nc1ccccc1Cc1ccccc1)n2CC | n | u | n | n | n | n
COc1ccc(S(=O)(=O)N2CCC(C(=O)N3CCCCC3)CC2)cc1Cl | n | n | n | n | n | 16µM
O=C(Cc1ccc(F)cc1)N1CCN=C1SCc1ccc([N+](=O)[O-])cc1 | n | n | n | n | n | n
O=C1c2ccccc2C(Nc2ccc(S(=O)(=O)N3CCOCC3)cc2)N1Cc1ccco1 (stereo not given) | u | n | n | n | u | n
O=C(COC(=O)c1cnccn1)c1ccc(OC(=O)c2ccccc2)cc1 | -126 | n | n | n | n | n
COc1cc2c(cc1OC)C(c1cccs1)N(C(=O)c1cccc(S(=O)(=O)N(C)C)c1)CC2 (stereo not given) | x | x | x | n | n | x
Cc1ccc(Cl)cc1NC(=O)COC(=O)c1ccc(N2CCCC2)c([N+](=O)[O-])c1 | n | n | n | n | n | n
O=C(COC(=O)c1cnccn1)c1ccc2ccccc2c1 | n | n | n | n | n | n
COc1cc(NC(=O)CN2CC(c3ccccc3)CC2=O)cc(OC)c1 (stereo not given) | n | n | n | n | n | n
Cc1ccccc1-c1cncnc1NCCN1CCOCC1 | x | n | n | n | n | n
Cc1ccc(C(=O)CN(C(=O)c2ccc(Cl)c(Cl)c2)N2C(=O)C3CCCCC3C2=O)cc1 (stereo not given) | n | n | n | n | n | n
COc1ccccc1NC(=O)N(Cc1ccco1)Cc1cc2cccc(C)c2[nH]c1=O | u | u | n | n | n | n
CCCc1nnc(NC(=O)c2c(O)c3c([nH]c2=O)CCCC3)s1 | -114 | n | n | n | n | n
C=CCn1c(NC(=O)CC)c(C(=O)OCC)sc1=S | n | u | n | n | n | 20µM
COc1cccc(-c2nccc(NCc3cccc(C)c3)n2)c1 | x | n | n | n | n | n
N#Cc1ccccc1NC(=O)Nc1cccc(Cl)c1 | u | u | n | n | n | n
Cc1ccc(-c2nn(C)c(=O)c3ccccc23)cc1CNC(=O)c1ccccc1 | x | n | x | n | n | x
CCc1ccc(C(=O)/C=C/Nc2ccc(S(=O)(=O)Nc3onc(C)c3C)cc2)cc1 | n | u | n | n | n | 20µM
Oc1ccc(Br)cc1/C=N/n1cnc2ccccc21 | n | n | n | n | n | 14.1µM
SMILES | PNC assembly inh | ALDH1A1 inh | ALOX12 inhib | GLA spleen mod | GLA inh pH 4.5 | HPGD inh
Cc1c(C(=O)NCCSCc2ccc(Cl)cc2Cl)cccc1[N+](=O)[O-] | n | u | n | n | n | 22.4µM
Cn1c(SCC(=O)N2CCCC2)nc2ccccc21 | x | u | x | n | n | x
COc1ccccc1-c1cc(-n2ccnc2)ncn1 | x | u | x | n | x | x
COC(=O)c1ccc(C)c(NS(=O)(=O)c2ccc(OC)cc2)c1 | -93.8 | 0.794µM | n | n | n | n
O=C(Nc1cccc(S(=O)(=O)N2CCOCC2)c1)c1ccccn1 | x | x | x | n | n | x
O=C(Nc1nccs1)c1cc(-c2ccco2)nc2ccccc12 | -89 | u | n | n | n | n
COc1ccccc1OCC(=O)NCCSCc1cccc(Cl)c1 | n | n | n | n | n | n
CCSc1nnc(NC(=O)CC)s1 | n | n | n | n | n | n
COc1cccc(C(=O)CN(C(=O)c2ccc(Cl)c(Cl)c2)N2C(=O)c3ccccc3C2=O)c1 | u | 14µM | n | n | n | n
O=C(Nc1sc2c(c1C(=O)O)CCC2)c1ccco1 | n | n | n | n | n | 22.4µM
COc1ccc(NCC(=O)Nc2ccc(Cl)cc2C)c(OC)c1 | u | 4.5µM | n | n | n | 7.9µM
Cc1ccc2oc(-c3cccc(NC(=O)c4ccc(Br)o4)c3C)nc2c1 | u | n | n | n | n | n
Cc1cc(C)c(C#N)c(SCc2ccccc2C)n1 | n | n | n | n | n | n
COc1ccc(C)cc1NC(=O)C1CC(=O)N(Cc2ccco2)C1 (stereo not given) | n | n | n | n | n | n
Cc1ccc(CNc2oc(C)nc2C#N)cc1 | -85 | n | n | n | n | x
COc1cc(NC(=O)CSc2nnc(NC(C)C)s2)cc(OC)c1OC | x | n | x | n | n | x
O=C(NN=C1CCCCCCCCCCC1)c1cccc(S(=O)(=O)N2CCOCC2)c1 | n | 13µM | n | n | n | n
CCOc1ccc(OCC)c(S(=O)(=O)N2CCOCC2)c1 | x | n | x | n | n | x
Cc1ccc(NS(=O)(=O)c2cc(NC(=O)c3ccc4c(c3)NC(=O)CS4)ccc2C)c(C)c1 | x | 14µM | x | n | n | x
COc1ccc(NC(=S)Nc2ccc(OC)cc2OC)c(OC)c1 | n | 20µM | n | n | n | 25µM
O=C(NCCO)c1ccc(CSc2nc3ccccc3[nH]2)cc1 | n | n | n | n | n | 25µM
O=C1c2ccccc2CCCC12N=NCC2c1cccc2ccccc12 (stereo not given) | n | n | n | n | n | n
CCCCC/C=C\C\C=C/C=C/C=C/[C@@H](O)[C@@H](O)CCCC(=O)O | x | n | n | n | n | n
COc1ccccc1CN1C(=O)[C@@H]2C(CCC(N)=O)NC3(C(=O)Nc4c3ccc(Cl)c4C)[C@@H]2C1=O (stereo not given in full) | n | 0.22µM | n | n | n | n
COc1ccc2cc(C(=O)Nc3ccc(O)cc3)sc(=O)c2c1OC | n | n | n | n | n | 25µM
